# Assay results taken from PubChem BioAssay AID2551 (National Center for Advancing Translational Sciences (NCATS), 2010).
# Values joined by “and” are separate entries in the source; they are usually repeats but may differ in a detail not shown here. Equal entries are not always repeated. In all, about 310,000 compounds went through this assay and about 17,000 (5.5%) were called active. Where a call stands in place of a potency, no number is given. Another 11% or so got no clear call; they are omitted. The sample holds actives, similar compounds and a random draw of the others, so the mix is not that of the screen. Calls follow the shape of the dose curve; as a rule, active = well fitted inhibition curve with a large enough effect; inconclusive = small, poorly fitted or top-dose-only effect, or effect the other way; inactive = no such curve, though single readings can be large or run the other way. The source holds several records for some structures; these can differ, active in one and inactive in another.
# Molecular target: Nuclear receptor ROR-gamma (Mus musculus) (UniProt P51450)
# Assay: qHTS for inhibitors of ROR gamma transcriptional activity; also: nearly all actives have a fitted effect of over 60% in size
# Settings: Drosophila S2 Gal4-RORgamma UAS-luciferase reporter, 20 h; series mostly up to 53.6 µM
# Description: NIH Molecular Libraries Probe Production Network [MLPCN] NIH Chemical Genomics Center [NCGC] MLPCN Grant: R03 DA026211-01 Assay Provider: Dan Littman, New York University Assay Overview: The retinoic acid-related orphan receptor (ROR) gamma is a transcription factor that has a central role in the differentiation of Th17 cells, a subset of T helper cells that secrete the inflammatory cytokines IL-17, IL-17F, and IL-22. Th17 cells have been implicated in graft versus host disease, autoimmune disease and asthma. ROR gamma is induced in naive T helper cells in the presence of TGF-beta combined with IL-6, IL-21, or IL-23, and thereafter directs the expression of the Th17 lineage cytokines. To study the mechanism of action of ROR gamma, an insect cell-based assay was screened. This Drosophila Schneider cell line was stably transfected with two vectors: a gene expressing a fusion of the Gal4 DNA binding domain and ROR gamma transactivation domain under the control of the metallothionine promoter and a Photinus luciferase reporter regulated by the Gal4 binding site enhancer, UAS. […] Small molecule inhibitors of ROR gamma activity are detected by a decrease in luciferase reporter activity.
# Assay Protocol Summary: For screening, 600 cells in 4 uL/well were dispensed into white solid 1536-well plates (Grenier) using a solenoid-based dispenser. Following transfer of 23 nL compound or DMSO vehicle by a pin tool, the plates were incubated 1 hr at ambient temperature, and 1 uL/well copper sulfate (700 uM final concentration) was added. The plates were centrifuged 15 s at 1000 RPM and incubated 20 hr at ambient temperature. After addition of 1.5 uL Photinus luciferase detection reagent, the plates were incubated 10 min at ambient temperature and then read by an ViewLux (Perkin Elmer) to detect luminescence. Keywords: NIH Roadmap, MLPCN, MLI, MLSMR, qHTS, NCGC, qHTS, nuclear hormone receptor, retinoic acid-related orphan receptor, ROR gamma
# Potency is read from the fitted curve at half-maximal effect.
# Chain of Nuclear receptor ROR-gamma (Mus musculus) (P51450 whole entry, looked up): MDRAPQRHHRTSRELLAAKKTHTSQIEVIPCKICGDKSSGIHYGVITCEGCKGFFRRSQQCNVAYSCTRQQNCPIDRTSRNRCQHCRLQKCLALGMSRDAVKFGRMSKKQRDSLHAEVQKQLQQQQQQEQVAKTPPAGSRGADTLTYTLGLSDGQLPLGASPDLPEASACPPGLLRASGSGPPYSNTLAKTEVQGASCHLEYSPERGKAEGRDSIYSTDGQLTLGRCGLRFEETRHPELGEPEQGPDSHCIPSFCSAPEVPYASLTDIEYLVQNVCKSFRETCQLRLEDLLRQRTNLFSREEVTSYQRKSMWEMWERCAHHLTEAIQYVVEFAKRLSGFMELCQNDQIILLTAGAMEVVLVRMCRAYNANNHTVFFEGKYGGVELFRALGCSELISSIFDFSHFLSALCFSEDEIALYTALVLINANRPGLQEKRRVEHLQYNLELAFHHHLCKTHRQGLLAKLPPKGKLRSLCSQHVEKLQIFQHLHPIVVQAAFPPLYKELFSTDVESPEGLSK
SMILES,Potency,"activity change, negative = inhibition"
CC/C(=N\NC(=O)c1ccccc1O)c1c(O)n(Cc2ccccc2)c(=O)[nH]c1=O,12.6 µM (active),
C/C(=C\C=C/[C@@H](C)C(=O)O)[C@H]1CN[C@H](C(=O)O)[C@@H]1CC(=O)O,inactive,
c1ccc2sc(N3CCNCC3)nc2c1,inactive,
Clc1ccc([C@@H]2C[C@H]3CC[C@@H]2N3)cn1,inactive,
CN(C)C[C@H]1CCCC[C@]1(O)c1cccc(O)c1,inactive,
CC(=O)Oc1ccccc1C(=O)Nc1ncc([N+](=O)[O-])s1,inactive,
Cc1cccc([C@H](C)c2cnc[nH]2)c1C,inactive,
Cc1cc(C)cc(C(=O)N(CCc2ccccc2)C2=CC3CCC(C2)N3C)c1 (stereo not given),12.6 µM (active),
CCN(CC)c1nc(C)cc(OP(=S)(OC)OC)n1,inactive,
CC(C)(O)c1[se]c2ccccc2c1I,inactive,
COC1=C[C@]23CCCN2CCc2cc4c(cc2[C@@H]3[C@@H]1O)OCO4,inactive,
Nc1ccc(-c2ccc(N)c(N)c2)cc1N,inactive,
O=c1[nH]c(=O)n(Cc2ccccc2)c(O)c1/C=N/Nc1c(F)c(F)c(F)c(F)c1F,inactive,
COC(=O)c1ccc2[se]c(CC3CCCCC3)c(I)c2c1,inactive,
CC1=CC(=O)C2=C(C)C[C@H](O)[C@H]3[C@H](C)C(=O)O[C@@H]3C12 (stereo not given in full),inactive,
Cc1cc(C)cc(NC(=S)NC2CC3CCCC(C2)N3Cc2cccs2)c1 (stereo not given),8.91 µM (active),
COc1cc(-n2c(=S)[nH]c3ccc(C)cc3c2=O)c(Cl)cc1Cl,2.51 µM (active),
C=CCN1CCC23c4c5ccc(O)c4O[C@H]2C(=O)CC[C@@]3(O)C1C5 (stereo not given in full),,14.1% [at 10 µM] (inactive)
CCCCC(=O)N/N=C/c1c(O)n(-c2ccccc2)c(=O)[nH]c1=O,inactive,
c1ccc(CN2CC[C@@]3(CCCNC3)C2)cc1,inactive,
CCCCn1c(=O)c(C(=O)Nc2ccccc2Cl)c(O)c2ccccc21,,1.37% [at 1.91 µM] (inactive)
CN1C2CC3CC1C(O3)C2O (stereo not given),inactive,
O=c1[nH]c(=O)n(-c2ccccc2)c(O)c1C=NC12CN3CN(CN(C3)C1)C2,inactive,
BrC1C(Br)C(Br)C(Br)C(Br)C1Br (stereo not given),5.01 µM (active),
CN[C@@H]1C[C@H]2O[C@@](C)([C@@H]1OC)n1c3ccccc3c3c4c(c5c6ccccc6n2c5c31)C(=O)NC4,,-41% [at 10 µM] (inactive)

SMILES,Potency,"activity change, negative = inhibition"
COc1ccc(CN2CCN(c3ccccc3F)CC2)c(OC)c1,inactive,
c1ccc2c(c1)[I+]c1ccccc1-2,inactive,
COC1CC(OC2CC[C@@]3(C=O)C4CC[C@]5(C)C(C6=CC(=O)OC6)CC[C@@]5(O)C4CC[C@]3(O)C2)OC(C)C1O (stereo not given in full),inactive,
Cc1nc2ccccn2c1P(=S)(N1CCCCC1)N1CCCCC1,7.08 µM (active),
C[C@@]12CC[C@H]3[C@@H](CC[C@]4(O)C[C@H](O)CC[C@@]34C=O)[C@]1(O)CC[C@@H]2C1=CC(=O)OC1,inactive,
O=P1(Oc2ccccc2)CC(O)C(O)C(COCc2ccccc2)O1 (stereo not given),inactive,
C[C@H]1CC[C@@]2(NC1)O[C@@H]1C[C@H]3[C@@H]4CC=C5C[C@@H](O)CC[C@]5(C)[C@@H]4CC[C@]3(C)[C@@H]1[C@@H]2C,inactive,
CCCCC/C=C\C/C=C\C/C=C\C=C\[C@H](CCCC(=O)O)OO,inactive,
CNC(C)[C@@H](O)c1ccccc1 (stereo not given in full),inactive,
CC(C)(Cc1c[nH]c2ccc(Cl)cc12)NCCOc1ccccc1OCC1CC1,12.6 µM (active),
c1ccc2sc(C3CCCNC3)nc2c1 (stereo not given),inactive,
CCN1C[C@@]2(COC)CC[C@H](OC)[C@]34[C@@H]1[C@]1(OCO[C@@]15C[C@@H](OC)C1C[C@H]3[C@H]5[C@@H]1OC)[C@H](O)[C@@H]24,inactive,
CC(C)(c1ccccc1)c1ccc(O)cc1,inactive,
Fc1ccc(C(OCCN2CCN(C/C=C\c3ccccc3)CC2)c2ccc(F)cc2)cc1,14.1 µM (active),
Cn1c(O)c(C=NCCCC(=O)O)c(=O)n(C)c1=O,inactive,
C[C@H]1C/C=C/[C@@H]2[C@@H]3O[C@]3(C)[C@@H](C)[C@H]3[C@H](Cc4ccccc4)NC(=O)[C@]32OC(=O)O/C=C/[C@](C)(O)C1=O,inactive,
c1csc(CN2CC3(CCNCC3)C2)n1,inactive,
N[C@H](C(=O)O)c1cc(=O)[nH]o1,inactive,
C[C@@H]1C[C@H]2CC[C@H](O2)[C@H](C)C(=O)O[C@@H](C)C[C@@H]2CC[C@@H](O2)[C@@H](C)C(=O)O[C@H](C)C[C@H]2CC[C@H](O2)[C@H](C)C(=O)O[C@@H](C)C[C@@H]2CC[C@@H](O2)[C@@H](C)C(=O)O1,0.891 µM (active),
N#Cc1c(Cl)c(Cl)c(Cl)c(C#N)c1Cl,2.51 µM (active),
N[C@H](Cc1o[nH]c(=O)c1Cl)C(=O)O,inactive,
COc1cccc(-c2nc3ccc(N4CCN(C)CC4)cc3[nH]2)c1,1.12 µM (active),
CCCCCCCCCCCCN=C(N)N,inactive,
N#CC(C#N)=Cc1cc(O)c(O)c([N+](=O)[O-])c1,inactive,
CC(=O)OC1C2CCC3C1(CC(O)[C@@]1(O)[C@@H](CC(O)C1(C)C)[C@]3(C)O)C[C@@]2(C)O (stereo not given in full),inactive,

SMILES,Potency,"activity change, negative = inhibition"
CCCCC(=O)N/N=C/c1c(O)n(CCC2=CCCCC2)c(=O)[nH]c1=O,inactive,
CCC1(c2ccccc2)C(=O)NC(=O)N(C)C1=O (stereo not given),inactive,
COc1ccccc1-c1[se]c2ccccc2c1I,inactive,
CCC(=NCc1ccco1)c1c(O)n(Cc2ccccc2)c(=O)[nH]c1=O,inactive,
C=CCSSCC=C,inactive,
CCCCC#N,inactive,
COC(=O)N1C(c2ccccc2)C1c1ccccc1 (stereo not given),inactive,
c1ccc(N2CC[C@@]3(CCCNC3)C2)nc1,inactive,
CCOc1cccc(=NC2CCCCC2)c2c(C)[nH]c(C)c12,inactive,
CCC(C)C(=O)O[C@@H]1C[C@@]2(C)C(c3ccoc3)OC(=O)CC23OC2(C)O[C@@]14[C@@]1(C)C(CC(=O)OC)C5(C)CC1(O)C(O)(C5OC(=O)C1(C)OC1C)C(OC(C)=O)[C@@]34O2 (stereo not given in full),inactive,
CCCCC/C=C\C/C=C\C/C=C\CCCCCCC(=O)NCCO,inactive,
C=CC#N,inactive,
CCC(=NCCc1ccccc1)c1c(O)n(C2CCCCC2)c(=O)[nH]c1=O,inactive,
CC[C@]1(O)C(=O)OCc2c1cc1n(c2=O)Cc2cc3ccccc3nc2-1,inactive,
CN1CCN(c2cc(N3CCNCC3)ccc2[N+](=O)[O-])CC1,inactive,
CC(C)(c1ccc(OC[C@@H]2CO2)cc1)c1ccc(OC[C@H]2CO2)cc1,inactive,
CN1C2C=C(N(C(=O)c3ccc(Cl)cc3)c3ccccc3)CC1CC2 (stereo not given),inactive,
CCN1C[C@]2(COC)C(O)C[C@H](OC)[C@@]34C5C[C@]6(O)C(OC)C(O)[C@](OC(C)=O)(C5C6OC(=O)c5ccccc5)C(C(OC)C23)C14 (stereo not given in full),inactive,
CCCCCCCCc1[se]c2ccccc2c1Br,inactive,
CC[C@@H]1CN2CC[C@@H]1C[C@H]2[C@H](O)c1ccnc2ccc(OC)cc12,inactive,
CCCCCn1c(=O)c(C(=O)Nc2c(C)n(C)n(-c3ccccc3)c2=O)c(O)c2ccccc21,inactive,
c1ccc2sc(SNC3CCCCC3)nc2c1,8.91 µM (active),
O=C1CCc2cccc3c2N1CC3,inactive,
NC[C@H](O)c1ccc(O)cc1,inactive,
CCCCC(=O)N/N=C/c1c(O)n(CC)c(=S)n(CC)c1=O,2 µM (active),

SMILES,Potency,"activity change, negative = inhibition"
Clc1ccccc1,inactive,
O=[N+]([O-])c1ccc(Cl)c(Cl)c1,inactive,
CC(=C1C(=O)c2ccccc2C1=O)N1CCN(CCN=Cc2c(O)n(C)c(=O)n(C)c2=O)CC1,7.08 µM (active),
Cn1c(O)c(C=NCCN2CCNCC2)c(=O)n(C)c1=O,inactive,
CC[N+]1(CCOC(=O)C(O)(c2ccccc2)c2ccccc2)CCCCC1,inactive,
O=C(O)c1ccccc1NC(=O)C1C2CCC(O2)C1C(=O)O (stereo not given),inactive,
O=c1oc2ccccc2c(O)c1C(c1ccccc1O)c1c(O)c2ccccc2oc1=O,inactive,
CC[N+](C)(CC)CCC[n+]1c(-c2ccccc2)c2cc(N)ccc2c2ccc(N)cc21,3.16 µM (active),
CO[C@H]1[C@@H](O)[C@@H](C)O[C@H](O[C@H]2[C@H](Oc3cccc4c(O)c5c(=O)oc6ccc(C)c7c(=O)oc(c34)c5c67)O[C@H](C)[C@H](O)[C@@H]2O)[C@@H]1O,11.2 µM (active),
CCCCCn1c(=O)c(C(=O)NCc2ccccn2)c(O)c2ccccc21,5.01 µM (active),
COc1cccc(OC)c1C(=O)NC(=S)N1C[C@H]2C[C@H](C1)c1cccc(=O)n1C2,inactive,
c1csc(CN2CCCC3(CCNCC3)C2)n1,inactive,
ClC(Cl)=C(Cl)C(Cl)=C(Cl)Cl,inactive,
CCN1C[C@]2(C)CC[C@H](O)[C@@]34[C@@H]5CC6[C@@H](OC)C[C@@](O)([C@@H]5[C@@H]6O)[C@H](C[C@@H]23)[C@H]14,inactive,
CCNC[C@H](O)c1cccc(O)c1,,-12.3% [at 2.98 µM] (inactive)
COC([CH2][Hg])CNC(=O)c1ccccc1OCC(=O)O (stereo not given),inactive,
C[C@@H]1C[C@@H]2O[C@H]2/C=C\C=C\C(=O)Cc2c(Cl)c(O)cc(O)c2C(=O)O1,10 µM (active),
CC(C)(C)C(O)(CCc1ccc(Cl)cc1)Cn1cncn1 (stereo not given),inactive,
CC(=O)[O][Sn]([c]1ccccc1)([c]1ccccc1)[c]1ccccc1,0.891 µM (active),
C[C@@]12CCC3C(CC[C@@H]4CC(O)CC[C@@]34C)C1CCC2O (stereo not given in full),inactive,
O=C1C2CCN(CC2)C1(CO)CO,inactive and 25.1 µM (active),
Cc1ccc(-n2c(O)c(C=NCC3CCCO3)c(=O)[nH]c2=O)c(C)c1 (stereo not given),inactive,
N#CCCCl,inactive,
COc1cc2c(cc1OC)[C@@H]1C(=O)c3ccc(O)c(CC=C(C)C)c3OC1CO2 (stereo not given in full),inactive,
CN1CCCC(=C(c2cccs2)c2cccs2)C1,inactive,
